Measured values: PubChem BioAssay
Activity calls are given as the source filed them. Cut-off read from the data, not from the text of the source, unless noted: active = nuclear beta-catenin stimulation mostly above about 4.2% (no sharp cut-off); inactive = mostly below about 10%.

Columns and labels:
[1] = stimulators of nuclear beta-catenin in C2C12, primary screen, imaging, WNT3A-conditioned medium, mouse C2C12, NPC library (AID 1117326); conditions: stronger effect = higher value; note: reference of the scale not given here
[2] = stimulators of insulin release from INS-1E, primary screen, cell-based, 5 mM glucose, NPC library (AID 1117329;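 active = compound raises insulin release from rat beta cells at 5 mM glucose, no numeric limit stated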; note: reference of the scale not given here); conditions: rat INS-1E insulin secretion, at 10 µM, stronger effect = higher value
[3] = growth inhibition of GSK3B-pretreated HCT116 cells – cell-based, CellTiter-Glo, 0.2 to 20 µM (AID 1117336;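 active = compounds lowering colon cancer cell viability after pretreatment blocking the GSK3B kinase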); conditions: HCT116 viability after GSK3B inhibitor, at 20 µM, stronger effect = higher value
[4] = inhibition of endothelial tube formation, primary screen, imaging, VEGF stimulated, CD31 staining, tube area, NPC library (AID 1117340;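 active = compound that reduces growth-factor-driven endothelial tube area in a mixed cell culture, no cutoff stated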); conditions: VEGF-stimulated ADSC/ECFC co-culture, at 10 µM, stronger effect = higher value
[5] = glucagon-like peptide 1 release enhancers, primary assay, NCI-H716 cell line, NPC library (AID 1117341;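 active = compound raises GLP1 secretion from the human gut endocrine cells, with no numeric limit stated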; note: reference of the scale not given here); conditions: NCI-H716 cells, at 10 µM, stronger effect = higher value
[6] = HCT116 colon cancer cell growth inhibition, primary screen, CellTiter-Glo luminescence, NPC library (AID 1117342;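 active = compounds that lower survival of HCT116 colon cancer cells in the luminescence readout, no numeric limit stated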); conditions: at 20 µM (top of the series)
[7] = CellTiter-Glo luminescent readout of SW480 viability loss, NPC library primary (AID 1117343;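 active = compounds that lower viability of the colon cancer cells in the luminescence readout, with no numeric limit stated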); conditions: CellTiter-Glo luminescence; at 20 µM (top of the series)
[8] = decreased DLD-1 cellular survival, CellTiter-Glo luminescent readout, NPC compound collection, primary HTS (AID 1117346;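 active = compounds that lower survival of DLD-1 colon cancer cells in the luminescence readout, no cutoff given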); conditions: DLD-1 viability, CellTiter-Glo luminescence; at 20 µM (top of the series)

CCCCCCCCC=CCCCCCCCC(=O)NCCOC(=O)CC(C(=O)O)S(=O)(=O)O (stereo not given)
inactive: nuclear beta-catenin stimulation ([1]; at 10 µM) 0.3% | insulin secretion stimulation [2] 0.8% | tube area decrease [4] 22.7% | GLP1 secretion stimulation [5] -1% | inhibition of viability [6] 17.1%
active: viability decrease [3] 36.1% | viability decrease (inhibition) [7] 63.4% | viability decrease (inhibition) [8] 81.6%
-0.7%: nuclear beta-catenin stimulation ([1]; stimulation, at 2 µM)

CC(C)[C@H]1CC[C@H](C)C[C@H]1O
inactive: nuclear beta-catenin stimulation ([1]; at 10 µM) -2.2% | insulin secretion stimulation [2] 2.4% | viability decrease [3] 2% | tube area decrease [4] -11.4% | GLP1 secretion stimulation [5] 7.7% | inhibition of viability [6] 8.8% | viability decrease (inhibition) [7] 17.2%
active: viability decrease (inhibition) [8] 5.7%
-0.8%: nuclear beta-catenin stimulation ([1]; stimulation, at 2 µM)

CCOC(=O)c1cc(=O)c2c(OCC(COc3cccc4oc(C(=O)OCC)cc(=O)c34)OC(=O)[C@@H](N)CCCCN)cccc2o1
1.2%: nuclear beta-catenin stimulation ([1]; stimulation, at 2 µM)
inactive: nuclear beta-catenin stimulation ([1]; at 10 µM) 0.5% | insulin secretion stimulation [2] -1.2% | viability decrease [3] -30% | tube area decrease [4] 4.5% | GLP1 secretion stimulation [5] 7.5% | inhibition of viability [6] -25.1% | viability decrease (inhibition) [7] -75% | viability decrease (inhibition) [8] -11.5%

Cc1c(Cn2ccnc2)c2ccccc2n1CCC(=O)O
2.7%: nuclear beta-catenin stimulation ([1]; stimulation, at 2 µM)
active: viability decrease [3] 108% | inhibition of viability [6] 103% | viability decrease (inhibition) [7] 79.6% | viability decrease (inhibition) [8] 60.9%
inactive: nuclear beta-catenin stimulation ([1]; at 10 µM) 0.7% | insulin secretion stimulation [2] -0.1% | tube area decrease [4] -6.9% | GLP1 secretion stimulation [5] -1.3%

CCN(CC)CC(=O)Nc1c(C)cccc1C(=O)OC
0.3%: nuclear beta-catenin stimulation ([1]; stimulation, at 2 µM)
inactive: nuclear beta-catenin stimulation ([1]; at 10 µM) 0% | insulin secretion stimulation [2] 0.7% | viability decrease [3] -3% | tube area decrease [4] 27.1% | GLP1 secretion stimulation [5] 4.8% | inhibition of viability [6] -7.9% | viability decrease (inhibition) [7] -13.2% | viability decrease (inhibition) [8] -17.2%

Cc1cccc(C)c1NC(=O)c1cc(S(N)(=O)=O)c(Cl)cc1O
0.7%: nuclear beta-catenin stimulation ([1]; stimulation, at 2 µM)
inactive: nuclear beta-catenin stimulation ([1]; at 10 µM) -1.8% | insulin secretion stimulation [2] -1.9% | viability decrease [3] -8.6% | tube area decrease [4] -2.4% | GLP1 secretion stimulation [5] -2.3% | inhibition of viability [6] -3.4% | viability decrease (inhibition) [7] 3.4% | viability decrease (inhibition) [8] -5.4%

CCOc1ccc(S(=O)(=O)O)c2cccnc12
inactive: nuclear beta-catenin stimulation ([1]; at 10 µM) -0.1% | insulin secretion stimulation [2] 6% | viability decrease [3] -10.2% | tube area decrease [4] -5.5% | GLP1 secretion stimulation [5] -3.3% | inhibition of viability [6] -0.3% | viability decrease (inhibition) [7] 1.9% | viability decrease (inhibition) [8] 0.1%
0.5%: nuclear beta-catenin stimulation ([1]; stimulation, at 2 µM)

NNc1nnc(NN)c2ccccc12
active: tube area decrease [4] 40.1%
1.4%: nuclear beta-catenin stimulation ([1]; stimulation, at 2 µM)
inactive: nuclear beta-catenin stimulation ([1]; at 10 µM) 3.3% | insulin secretion stimulation [2] -1.8% | viability decrease [3] -0.85% | GLP1 secretion stimulation [5] -3.3% | inhibition of viability [6] 22.6% | viability decrease (inhibition) [7] 22.7% | viability decrease (inhibition) [8] 6.6%

c1ccc(C(O[C@H]2CCCN(CCc3ccc4c(c3)OCO4)C2)c2ccccc2)cc1
1.5%: nuclear beta-catenin stimulation ([1]; stimulation, at 2 µM)
active: viability decrease [3] 100% | inhibition of viability [6] 96.3% | viability decrease (inhibition) [7] 101% | viability decrease (inhibition) [8] 90.1%
inactive: nuclear beta-catenin stimulation ([1]; at 10 µM) 0.9% | insulin secretion stimulation [2] 5.45% | tube area decrease [4] -6.8% | GLP1 secretion stimulation [5] 0.6%

CCN(CC)CCNC(=O)COc1ccc(Cl)cc1
inactive: nuclear beta-catenin stimulation ([1]; at 10 µM) -2.4% | insulin secretion stimulation [2] 0.9% | viability decrease [3] -9.5% | tube area decrease [4] -3.5% | GLP1 secretion stimulation [5] -4.5% | inhibition of viability [6] 22.7% | viability decrease (inhibition) [7] 34.2% | viability decrease (inhibition) [8] 0.6%
-0.4%: nuclear beta-catenin stimulation ([1]; stimulation, at 2 µM)

O=C(Nc1ncc([N+](=O)[O-])s1)c1cccs1
inactive: nuclear beta-catenin stimulation ([1]; at 10 µM) -2.8% | insulin secretion stimulation [2] -0.4% | viability decrease [3] 45.8% | GLP1 secretion stimulation [5] -0.9% | inhibition of viability [6] 41.2% | viability decrease (inhibition) [7] 43.6%
-1.2%: nuclear beta-catenin stimulation ([1]; stimulation, at 2 µM)
active: tube area decrease [4] 46.3% | viability decrease (inhibition) [8] 67.5%

CCC(=O)Nc1ccc(O)cc1
inactive: nuclear beta-catenin stimulation ([1]; at 10 µM) 9.3% | insulin secretion stimulation [2] -2.2% | viability decrease [3] -1% | tube area decrease [4] 16% | GLP1 secretion stimulation [5] 4.4% | inhibition of viability [6] 12.2% | viability decrease (inhibition) [7] 27% | viability decrease (inhibition) [8] 14.6%
1.9%: nuclear beta-catenin stimulation ([1]; stimulation, at 2 µM)

O=C(Cn1ccnc1[N+](=O)[O-])NCc1ccccc1
0.4%: nuclear beta-catenin stimulation ([1]; stimulation, at 2 µM)
inactive: nuclear beta-catenin stimulation ([1]; at 10 µM) -0.6% | insulin secretion stimulation [2] -1.9% | viability decrease [3] -22.5% | tube area decrease [4] -8.5% | GLP1 secretion stimulation [5] -4.4% | inhibition of viability [6] 1.8% | viability decrease (inhibition) [7] 7.9% | viability decrease (inhibition) [8] 1%

CC(C)c1cc2c(cc1S(=O)(=O)O)[C@@]1(C)CCC[C@@](C)(C(=O)O)[C@@H]1CC2
-3.3%: nuclear beta-catenin stimulation ([1]; stimulation, at 2 µM)
inactive: nuclear beta-catenin stimulation ([1]; at 10 µM) -1% | insulin secretion stimulation [2] 1.4% | viability decrease [3] 3.3% | tube area decrease [4] -20.8% | GLP1 secretion stimulation [5] -1.8% | inhibition of viability [6] 5.2% | viability decrease (inhibition) [7] -5.2% | viability decrease (inhibition) [8] 11.9%

CS(=O)(=O)c1ccc(-c2cn3ccccc3n2)cc1
-0.4%: nuclear beta-catenin stimulation ([1]; stimulation, at 2 µM)
inactive: nuclear beta-catenin stimulation ([1]; at 10 µM) -2% | insulin secretion stimulation [2] 0.9% | viability decrease [3] 18.1% | tube area decrease [4] -6.3% | GLP1 secretion stimulation [5] -2.6% | inhibition of viability [6] 14.5% | viability decrease (inhibition) [7] 22.6% | viability decrease (inhibition) [8] 13.5%
